# Test results published in the supplement of paper PMC6555819.
# Assays:
# Experiment in all cases: PBM binding z-score (relative to random genomic background probes); higher = stronger binding; sequences stand for … in GC…GCGATTGACAGCGTAGAATGAAGG
# [1] = system: FXR:RXRa (NR concentration 270 nM, RXRa partner concentration 90 nM)
# Procedure, shortened: (§1)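 Ligand-free nuclear receptor dimers were applied to custom Agilent 4×180K protein-binding microarrays whose double-stranded probes carried direct-repeat seeds, single-nucleotide variants, half-site ablations and random human genomic background sequences in 34-nt variable regions. Incubation lasted 1 h. Binding z-scores were computed against the random background probes from regression-normalized fluorescence.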
# [2] = system: LXRa:RXRa (NR concentration 270 nM, RXRa partner concentration 90 nM)
# Procedure, shortened: as §1
# [3] = system: LXRa homodimer (NR concentration 270 nM)
# Procedure, shortened: as §1
# [4] = system: LXRb:RXRa (NR concentration 270 nM, RXRa partner concentration 90 nM)
# Procedure, shortened: as §1
# [5] = system: LXRb homodimer (NR concentration 270 nM)
# Procedure, shortened: as §1
# [6] = system: PPARa:RXRa (NR concentration 270 nM, RXRa partner concentration 90 nM)
# Procedure, shortened: as §1
# [7] = system: PPARg:RXRa (NR concentration 180 nM, RXRa partner concentration 90 nM)
# Procedure, shortened: as §1
# [8] = system: PPARg:RXRa 270nM:90nM, anti-RXR (NR concentration 270 nM, RXRa partner concentration 90 nM)
# Procedure, shortened: as §1
# [9] = system: PPARg:RXRa 30nM:10nM, anti-RXR (NR concentration 30 nM, RXRa partner concentration 10 nM)
# Procedure, shortened: as §1
# [10] = system: PPARg:RXRa 90nM:30nM, anti-RXR (NR concentration 90 nM, RXRa partner concentration 30 nM)
# Procedure, shortened: as §1
# [11] = system: PPARg:RXRa DBDmut IVT, anti-RXR (DBD mutation: RXRa K156A/R161A, NR concentration 270 nM, RXRa partner concentration 90 nM)
# Procedure, shortened: as §1
# [12] = system: PPARg:RXRa IVT, anti-PPARg (NR concentration 270 nM, RXRa partner concentration 90 nM)
# Procedure, shortened: as §1
# [13] = system: PPARg DBDmut:RXRa IVT, anti-PPARg (DBD mutation: PPARg1 K132A/R137A, NR concentration 270 nM, RXRa partner concentration 90 nM)
# Procedure, shortened: as §1
# [14] = system: PPARg DBDmut IVT, anti-PPARg (DBD mutation: PPARg1 K132A/R137A, NR concentration 270 nM)
# Procedure, shortened: as §1
# [15] = system: PPARg homodimer (NR concentration 180 nM)
# Procedure, shortened: as §1
# [16] = system: PXR:RXRa (NR concentration 270 nM, RXRa partner concentration 90 nM)
# Procedure, shortened: as §1
# [17] = system: PXR homodimer (NR concentration 270 nM)
# Procedure, shortened: as §1
# [18] = system: RARa:RXR (NR concentration 270 nM, RXRa partner concentration 90 nM)
# Procedure, shortened: as §1
# [19] = system: RARa homodimer (NR concentration 270 nM)
# Procedure, shortened: as §1
# [20] = system: RARb:RXRa (NR concentration 270 nM, RXRa partner concentration 90 nM)
# Procedure, shortened: as §1
Sequence,PBM binding z-score [1],PBM binding z-score [2],PBM binding z-score [3],PBM binding z-score [4],PBM binding z-score [5],PBM binding z-score [6],PBM binding z-score [7],PBM binding z-score [8],PBM binding z-score [9],PBM binding z-score [10],PBM binding z-score [11],PBM binding z-score [12],PBM binding z-score [13],PBM binding z-score [14],PBM binding z-score [15],PBM binding z-score [16],PBM binding z-score [17],PBM binding z-score [18],PBM binding z-score [19],PBM binding z-score [20]
ACTATTTGTTGAGACGAGGGCAACCGATAGGTTG,0.374,0.535,0.28,0.453,0.762,0.255,0.623,0.216,0.23,0.0132,0.443,0.881,1.52,1.09,0.629,0.581,0.979,0.391,0.779,1.07
TCTTGTAGATCAAGGAGGTTAAGAAAGCCTGAGT,0.502,0.513,-0.308,0.459,-0.443,1.27,-0.429,1.44,2.7,1.77,1.66,0.772,0.58,0.0101,0.474,0.734,0.408,0.789,-0.0638,0.468
TGAATGAGGTTATAAGATCAGTGAACGTTGCAAA,1.18,1.34,-0.254,1.17,-0.0173,2.66,1.29,1.72,0.94,1.35,1.21,1.6,1.17,0.745,0.394,0.814,0.0458,1.62,0.171,1.25
TCAGCTAGGTCAGTTGGTCAGCTAACGAGCTGCC,0.695,0.358,-0.597,0.201,-0.435,1.22,0.615,1.71,1.93,1.94,2.84,2.65,-0.243,0.225,-0.166,0.0327,-1.06,0.304,-0.936,3.31
AGAACGAGGGCACGCTGAGTTGATAGCAGAGTAG,0.783,0.47,-0.551,0.0516,-0.876,2.36,2.01,1.79,0.0193,0.94,4.13,3.81,0.29,-0.41,0.297,1.28,-0.0574,0.83,0.0569,2.52
TCTCGGAGGACACGAAAGGTCCGAGCTCGACATC,0.78,0.222,-0.359,-0.21,-0.97,0.254,0.0516,0.627,1.98,1.28,1.48,-0.219,-0.586,-0.37,-0.226,0.0287,-0.785,0.412,-1.1,1.47
TCGAATAGGTTAGTCGGGGCATTCAGCCAACATA,0.693,0.608,-0.0621,1.02,-0.284,1.29,0.133,1.54,2.74,1.94,2.05,0.81,-0.355,-0.412,0.278,0.59,0.0716,0.628,-0.516,1.06
CCGAGCAGGCCAATCTGGGTCACTCAAGGCTTGA,1.11,1.16,-0.65,0.371,-1.25,2.65,2.05,2.12,-0.249,1.21,3.97,4.58,-1.06,-1.1,0.368,0.937,-0.646,1.17,-1.1,1.77
TGAATGAGGTTAAAGCTCAGGGAACGTGGCGTCG,2.94,1.92,-0.466,0.894,-0.222,3.6,2.86,4,2.09,3.82,2.25,2.59,-0.0715,0.871,0.0932,1.07,-0.806,1.84,-0.696,1.78
TCTTGTAGATCAGGAGGTTAAGAAAGCTGGCCAA,0.046,0.738,0.262,0.752,-0.475,1.46,-0.25,1.8,2.55,2.11,1.51,0.654,0.143,-0.244,0.0785,0.352,-0.154,0.854,-0.318,0.586
GCGACTGGGGCAACGCAGGTTACCATAAGGTTGG,0.326,0.211,-0.468,0.14,-0.947,1.52,1.61,1.27,-0.287,0.414,4.39,4.13,-0.305,-0.763,-0.0289,0.606,-0.69,0.702,-1.06,1.19
CCTATTAGTTGACCACAAGGGCAACCGAAGCTCG,0.713,0.65,0.493,0.591,0.786,0.698,0.53,0.203,0.1,0.256,0.687,0.913,0.619,0.658,1.46,0.841,1,0.762,1.46,1.49
TCATATAGGTAAAGGCTAGGTGAAAGTCCGATCT,1.01,0.707,-0.194,0.441,-0.41,1.71,1.18,2.39,3.57,2.98,3.97,3.25,0.56,1.28,0.619,0.508,0.058,1.09,1.15,0.844
ATCTCTAGGTAACCAAGTTCAGTAAATGCCGAAC,0.686,1.04,1.15,1.1,0.894,1.29,0.842,1.1,0.556,0.989,3.43,2.97,1.54,2.29,1.32,2.05,1.79,1.07,0.775,1.2
AGAATGAGATTAAGATCAGGGAAACAGAATACAT,-0.282,-0.601,-0.0604,-0.466,-0.594,-0.494,0.75,-0.304,0.17,-0.228,-0.828,-0.427,0.0625,0.018,0.131,-0.366,0.121,-0.347,-0.129,-1.06
GCTTTTAGATCAAGGTTAAGAAAGACTAAGCTAA,0.411,1.15,-0.245,0.993,0.252,1.49,0.495,1.1,0.053,0.706,0.974,0.787,0.785,0.404,0.294,0.507,0.294,1.07,0.203,1.04
ATCGAAACGTCGAGGTGAGTATAGAGAAAGGGAA,-0.226,-0.343,-0.626,-0.525,-0.471,-0.00336,0.304,-0.503,0.3,-0.335,-1,0.225,0.306,0.714,-0.637,-0.126,-0.0991,0.0247,-0.11,0.508
ATCGAAAGGTCGAGGAGAGTATAGAGAAAGGGAA,4.17,3.26,0.202,2.47,0.669,4.24,2.57,2.92,1.38,2.09,0.194,1.22,1.53,0.209,1.53,2.33,0.36,2.76,0.436,3.9
CCGACTGGGGCAGAAAGGTTAGCATACCATCCGG,-0.121,0.018,-0.422,0.0251,-1.09,1.22,1.22,1.7,-0.0378,0.958,1.54,1.41,-0.783,-1.16,-0.251,0.123,-0.44,0.634,0.154,1.43
TTACCGAGGTGAAGGTCGTTGATCCCTCTGTAGA,2.23,2.18,-0.314,1.71,-0.388,2.95,3.07,3.81,1.61,3,1.78,3.4,0.416,0.34,0.505,1.72,0.178,1.84,-0.539,2.11
CCGACTGGGCCAAAGGTCATTGATTCCAATGCTC,4.37,4.94,3.7,4.49,0.0732,6.09,11,10,8.79,12.1,3.83,5.72,-0.642,0.24,4.69,5.36,1.79,5.72,0.97,4.52
TCTATTAGTTGATTACGGCAACCGAAACAGCGGA,0.899,0.638,0.651,0.546,0.998,0.921,0.134,1.95,3.63,3.1,2.26,0.246,1.27,1.25,1.11,0.471,0.751,0.595,1.59,0.331
CAAACTTGGTCAAGGTCAAAGTCGGTTTGTGCCA,4.61,4.38,2.94,3.8,0.689,4.46,2.73,3.77,1,2.73,2.24,3.79,0.249,1.03,1.86,4.45,1.54,4.15,0.201,4.12
CGAACTAGGTCATCCAGGACACTGAATACATTGA,4.41,3.1,0.974,2.29,0.265,4.94,7.9,6.43,3.85,5.81,8.38,8.23,3.17,1.12,2.19,2.31,1.65,2.99,1.29,3.98
ATGTCTAGGTAAGACTCAGTTCAGTGAAGAACGC,-0.0311,0.274,0.049,-0.259,-0.00137,-0.0837,0.0566,0.15,-0.029,-0.0514,0.955,0.996,0.297,0.538,0.433,0.668,1.4,-0.0923,0.712,0.132
CCACCAAGGTGAACAAGGTCGTTGATTACTATTC,1.47,1.57,0.468,2.04,-0.359,2.63,1.21,1.23,-0.313,0.583,2.14,2.55,0.528,0.567,1.61,3.17,2.75,2.58,0.52,2.37
ACAGACAGGTGATGATGGTAACTCAGGCTATCAT,0.142,-0.0671,-0.0719,-0.166,-0.2,-0.0535,0.679,-0.301,0.191,0.135,-0.209,0.395,-0.375,0.608,0.0138,0.234,0.57,0.211,0.598,0.146
CAAACTAGGTCAAAGGTCAAAGGCGAGCCAACCA,8.49,7.21,4.91,7.14,2.68,7.65,14.2,11.5,14.7,13.9,8.87,9.3,4.87,2.24,4.33,6.93,1.55,9.2,2.6,5.86
CCTCGGAGGACAGAAGTTCAGAGCTGTCCGCTTT,-0.0968,0.116,-0.259,-0.479,-0.948,-0.198,-0.643,-0.616,-1.24,-0.788,-0.783,-0.951,-1.61,-1.82,-0.0548,0.556,-0.104,-0.223,-0.677,1.59
